# Measured values: PubChem BioAssay (NCI)
# Compounds without any hit were thinned out: in the full panel of roughly 83,000, 20% have a hit.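 Cell lines were cultured in 96-well plates, exposed to a single compound concentration, and assessed for percent growth 48 hours later.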 Unmarked numbers belong to inactive results. Calls of active or inactive are those of the source. How the source made its calls: active means growth percent below 10; inactive means the rest.
# Tested on: SF-295 CNS
# Assay: NCI-60 one-dose screen, 48 h (100 = growth as untreated, 0 = no growth, -100 = all killed)
# Details: 10 µM unless noted
row,SMILES,growth
1,Cc1nc2sc(C(=O)Nc3cccc(Cl)c3C)c(N)c2cc1C(=O)/C=C/c1ccccc1,-14.8% (active)
2,CN1CCN(Cc2ccc(NC(=O)c3cncc(C#Cc4cnc(N)cc4C#N)c3)cc2C(F)(F)F)CC1,24.5%
3,c1cc(OCCN2CCCC2)ccc1CNc1ccc2nc(CCC3CCCCC3)[nH]c2c1,-30% (active)
4,CCN(CC)CCOc1ccc2c(-c3ccccc3)c(-c3ccc(OC)cc3)c(=O)oc2c1,62.9%
5,O=C1/C(=C/c2c[nH]c(=O)[nH]c2=O)SC(=S)N1Cc1ccccc1,102%
6,CCN(CC)CCCNc1cc(OC)c(OC)c2cccnc12,79.5%
7,COc1cc(Cc2cc(OC)c(O)c(OC)c2)cc(OC)c1O,62.2%
8,CSc1ccc(N2C(=N)C(=S)N(c3ccc(C)cc3)C2=O)cc1,96.1%
9,CCOC(=O)/C(=C(/C)NCC(C)C)c1cc(O)c(O)c2c(C)cc(=O)[nH]c12,52.3%
10,C/C(=C(\c1ccc(OCCN2CCCCCC2)cc1)c1ccc(OC(=O)c2ccccc2)cc1)c1ccc(Cl)cc1,44.4%
11,COCCn1cc(-c2csc(-c3c[nH]c4ccc(F)cc34)n2)c2cccnc21,16.1%
12,Cc1ccc2cnc(N)c(C#Cc3cc(C(=O)Nc4ccc(CN5CCN(C)CC5)c(C(F)(F)F)c4)cnc3C)c2c1,37.4%
13,O=C(NNc1nc2cc(F)ccc2n2c(CN3CCOCC3)ccc12)c1ccccc1,0.468% (active)
14,COc1ccc(-c2nc(SCC(=O)Nc3nc4ccc(C)cc4s3)[nH]c(=O)c2C#N)cc1OC,96.4%
15,CCOC(=O)c1ccc[nH]1,114%
16,COc1cc(Cc2cc(-c3ccccc3)nn(Cc3ccccc3)c2=O)cc(OC)c1OC,31.5%
17,O=C(Nc1ccc(Nc2ccncc2)cc1)c1ccc(Nc2ccnc3ccc([N+](=O)[O-])cc23)cc1,106%
18,C[C@H]1[C@H](C)CC[C@]2(C(=O)NCCNCCN)CC[C@]3(C)C(=CC[C@@H]4[C@@]5(C)CCC(=O)C(C)(C)[C@@H]5CC[C@]43C)[C@H]12,102%
19,COc1ccc(C/C(C)=C(\c2ccc(Cl)cc2)c2ccc(OCCN3CCCC3)cc2)cc1,99.2%
20,CCOc1ccc(NC(=O)Nc2ccc(OCC)cc2)cc1,95.7%

row,SMILES,growth
1,Cc1ccc(NC(=O)c2cc3ccccc3cc2O)c(C)c1,94.1%
2,COC(=O)c1c2c(c[n+]([O-])c1C)C(=O)C=C(NCc1ccccc1)C2=O,-93.7% (active)
3,C=C1C(=O)O[C@H]2[C@H]1CC/C(CNC(=O)Cc1c[nH]c3ccccc13)=C\CC[C@@]1(C)O[C@@H]21,69.9%
4,C#CCOc1ccc2nc(CCl)c(Cl)c(Nc3cccc(C(F)(F)F)c3)c2c1,88%
5,O=C1/C(=C/c2cccc(Br)c2)COc2ccc(O)cc21,100%
6,CCN(CC)CCOc1ccc(/C(=C(\C)Cc2ccc(OC)cc2)c2ccc(OC(=O)NCc3ccccc3)cc2)cc1,59.4%
7,O=C(CCCCCCCC(=O)N1CCCCC1)N1CCCCC1,117%
8,Cc1ccc(-c2nc(SCC(=O)N3CCN(c4cc5c(cc4F)c(=O)c(C(=O)O)cn5C4CC4)CC3)nc(Cl)c2C#N)cc1,97.4%
9,CSc1ccc2c3c(n(C[C@H](O)CO)c(=O)c2c1)-c1ccccc1C3=O,14.3%
10,Cc1cn(C)cn1,105%
11,C#Cc1cccc(Nc2ncnc3cc(NC(=O)CCl)ccc23)c1,-82.5% (active)
12,O=S(=O)(NCCNc1nccc(-c2c(-c3ccc(F)c(O)c3)nc3sccn23)n1)c1ccc(Cl)cc1,29.5%
13,COc1ccc(C(O)c2cc3c(N)c(C(=O)Nc4cccc5ccccc45)sc3nc2C)cc1 (stereo not given),12.9%
14,O=C(Nc1cc(Cl)ccc1O)c1ccccc1Nc1ccnc(C(F)(F)F)c1,46.3%
15,COc1ccc(/C=C2\c3cc(OC)c(OC)c(OC)c3CC[C@@H]2O)cc1F,17%
16,CCN(CC)C(=O)C1=C(C)NC(=O)NC1c1ccc2c(c1)OCO2 (stereo not given),103%
17,COc1ccc(C=Nc2c(C(=O)Nc3cccc(Cl)c3C)sc3nc(C)c(C(=O)/C=C/c4ccc(OC)cc4)cc23)cc1,18.5%
18,CC(C)(C)c1ccc(S(=O)(=O)Oc2ccc(-c3sc4cc(OS(=O)(=O)c5ccc(C(C)(C)C)cc5)ccc4c3C(=O)c3ccc(OCCN4CCCCC4)cc3)cc2)cc1,94.5%
19,COc1cc(/C=C/c2cc(/C=C/c3ccc(O)c(OC)c3)n(C(=O)Nc3ccc(Cl)cc3)n2)ccc1O,-21.9% (active)
20,O=c1cc(CP(=O)(O)O)c2cc(O)c(-c3ccccc3)cc2o1,101%
